Measurements taken from PubChem BioAssay.
Results with a measured potency or affinity are listed apart. Inconclusive results are not listed. Active and inactive are the calls of the source.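 Rule for the calls, unless noted: active = a fitted half-maximal concentration no higher than twice the top valid tested dose, with signal falling as cells die; inconclusive = flat curve between -70% and -30%, or poor fit; inactive = the rest, including signal rising instead of falling.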

Assays:
[1] = Cryptococcus neoformans growth inhibition, dose response, Alamar Blue, cherry-picks (AID 686998;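 active = falling signal with fitted half-maximal potency no higher than twice the top valid tested dose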)
[2] = inducers of Cryptococcus neoformans cell lysis, dose response, AK release luminescence, cherry-picks (AID 687000;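 active = fitted dose curve reaches 40% lysis signal rise at or below the highest valid concentration tested for that sample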;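 note: luminescent detection of adenylate kinase leaking from lysed yeast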)
[3] = HepG2 cell cytotoxicity, dose response, cytotoxicity control, cherry-picks, set 2 (AID 687002;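 active = a dose-response fit showing signal loss, with half-maximal concentration no higher than twice the top tested dose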)
[4] = HeLa cell cytotoxicity, dose response, cytotoxicity control, ATP luminescence, cherry-pick samples (AID 687004)

Measured: outcome

NC(=O)CN(c1ccccc1)S(=O)(=O)c1ccc(F)cc1
inactive: all assays above

N#Cc1ccc(-c2ccc3c(c2)[C@@H]2[C@@H](CCN2C(=O)Cc2ccccc2)[C@@H](CO)N3)cc1
inactive: all assays above

O=C(C[C@H]1CC[C@H]2[C@@H](COC[C@@H](O)CN2S(=O)(=O)c2ccc(Oc3ccccc3)cc2)O1)NC1CCC1
inactive: all assays above

Cc1ccc(NC(=O)C2(C)CCN2C(=O)C2CCCCC2)cc1C (stereo not drawn)
inactive: all assays above

CN(C)C(=O)c1ccc(-c2ccc([C@H]3[C@H]4CN(CCC(F)(F)F)CCCCN4[C@H]3CO)cc2)cc1
inactive: all assays above

COc1ccc(-c2cnc3c(c2)C(=O)N([C@H](C)CO)C[C@H](C)[C@H](CN(C)Cc2ccc(F)cc2)O3)cc1
inactive: all assays above

C[C@H]1CN([C@@H](C)CO)C(=O)CCCn2nncc2CO[C@@H]1CN(C)Cc1cccc(C(F)(F)F)c1
inactive: all assays above

O=C(NC(=S)Nc1ccc(CN2CCOCC2)cc1)c1ccc([N+](=O)[O-])cc1
inactive: all assays above

CO[C@@H](CN(C)Cc1ccc2c(c1)OCO2)[C@@H](C)CN(C(=O)c1ccccc1)[C@H](C)CO
inactive: all assays above

CC(=O)NC[C@H]1[C@@H](c2ccc(C3=CCCC3)cc2)[C@@H](CO)N1C(=O)NC(C)C
inactive: all assays above

CO[C@H]1CN(C)C(=O)c2cc(NC(=O)Nc3cccc(F)c3)ccc2OC[C@H](C)N(C)C[C@H]1C
inactive: all assays above

Cc1ccc(S(=O)(=O)N(CC(=O)NCCSC2CCCCC2)c2ccccc2F)cc1
inactive: all assays above
